Measurements as given in PubChem BioAssay.

Assay: probe aShh binding to arrayed compounds – biochemical, biotinylated probe, 635/667 nm fluorescence, primary screen (AID 1114);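 further: probe is biotin-labelled aShh protein from a stem cell growth factor screen; measures binding of labelled protein to compounds printed on the slide; score merges feature fluorescence at 667 nm with signal-to-noise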
Settings: small-molecule microarray, higher = more signal

Row | Structure (SMILES) | composite z-score
1 | CC(C)(C)OC(=O)CC[C@]1(C(=O)N2CCOCC2)N=C(c2ccc(OCCCO)cc2)O[C@H]1c1ccccc1CN=[N+]=[N-] | -0.141
2 | CC(c1ccccc1)C(O)C1C=CC2C(=O)N(c3ccccc3)C(=O)C2N1Nc1ccc(C#N)cc1 (stereo not drawn) | 0.156
3 | COc1ccc(CCNC(=O)[C@@]2(Sc3ccc(C)cc3)CC(=O)N(Cc3cc(C(F)(F)F)cc(C(F)(F)F)c3)[C@@H]2c2ccc(CO)cc2)cc1 | -0.117
4 | CCOC(=O)C[C@H]1[C@H](OC(=O)c2cc3ccccc3oc2=O)[C@@H](NC(=O)C2CCCCC2)c2cc(OCCCO)ccc2N1C(=O)Cc1ccc(OC)cc1 | 0.42
5 | CC1CC/C=C\[C@H]2OC34C=CCN(CCN5CCOCC5)C(=O)[C@H]3N(CCCCCCO)C(=O)[C@@H]4C2C(=O)O1 (stereo partly drawn) | -0.154
6 | CCOC(=O)C1=CC[C@@H](c2ccc(F)cc2)N(S(=O)(=O)c2ccc(C)cc2)[C@H]1c1ccc([N+](=O)[O-])cc1 | -0.138
7 | COC(=O)[C@@]1(Cc2ccc(OC)cc2)[C@@H]2[C@@H](CC(=O)[C@H]2CC(=O)C(=O)N2CCCC2)CN1C(=O)c1ccccc1 | 2.68
8 | C=CCNC(=O)[C@H]1[C@@H]2C(=O)O[C@@H](c3ccccc3)[C@@H](c3ccccc3)N2[C@@H](c2ccc(O)cc2)[C@]12C(=O)Nc1ccc(C#CC3=CCCCC3)cc12 | 0.951
9 | COC(=O)Cn1c(C(=O)N(C)C)cc2c1C[C@H]1CN(C(=O)c3ccccc3)[C@@](Cc3ccc(OC)cc3)(C(=O)OC)[C@@H]21 | 0.297
10 | O=C1O[C@@H](c2ccccc2)[C@@H](c2ccccc2)N2[C@@H](c3ccc(O)cc3)[C@]3(C(=O)Nc4ccc(C#CC5=CCCCC5)cc43)[C@@H](C(=O)N3CCCCCCC3)[C@H]12 | 2.04
11 | CC(C)C[C@H]1NC(=O)[C@@]23C(=O)N[C@@H](Cc4ccccc4)C2[C@H](C)[C@@]2(C)O[C@H]2C3/C=C/C/C=C\CNC(=O)[C@@H]2CCCN2C1=O (stereo partly drawn) | 0.111
12 | C#CCN(C/C=C/c1ccccc1)[C@H](CO[Si](C)(C)C(C)(C)C)c1ccccc1 | -0.0553
13 | COC(=O)C1(CC(C)C)C=C2C(=C(C(C)C)C(=O)C2C)CN1 (stereo not drawn) | 0.171
14 | CC=CC(O)C1C=CC2C(=O)N(C)C(=O)C2N1NC(=O)OC(C)(C)C (stereo not drawn) | -0.206
15 | COc1cc2c(cc1O)C(C1CC1)N(Cc1ccc([N+](=O)[O-])o1)CC2 (stereo not drawn) | -0.291
16 | CC(C)C[C@H]1NC(=O)[C@@H](C)NC(=O)[C@@]23C(=O)N[C@@H](Cc4ccccc4)C2[C@H](C)[C@@]2(C)O[C@H]2C3/C=C/C/C=C\CNC1=O (stereo partly drawn) | -0.223
17 | COCCOC(=O)N1C(=O)[C@@]2(c3cc(C#Cc4ccc(OC)cc4)ccc31)[C@H](C(=O)N1CCCCCCC1)[C@H]1C(=O)O[C@H](c3ccccc3)[C@H](c3ccccc3)N1[C@@H]2c1ccccc1OCCO | 0.451
18 | CCCCN1CC=CC23O[C@@H]4C=CCOC(=O)[C@@H]4[C@H]2C(=O)N(C(CO)C(C)C)[C@@H]3C1=O (stereo partly drawn) | -0.138
19 | C[C@H]1NC(=O)C([C@@H](C)OCc2ccccc2)NC(=O)[C@@]23C(=O)N[C@@H](Cc4ccccc4)C2[C@H](C)[C@@]2(C)O[C@H]2C3/C=C/C/C=C\CNC1=O (stereo partly drawn) | -0.0553
20 | C=CCC(OC(C)=O)[C@@H]1[C@@H](N(Cc2cc3ccccc3o2)C(=O)c2cccc3ccccc23)c2cc(OCCCO)ccc2N1C(=O)c1ccc2ccccc2c1 (stereo partly drawn) | -0.138
21 | NC(=O)NCC#Cc1ccc2c(c1)[C@]1(C(=O)N2)[C@H](C(=O)N2CCCCCCC2)[C@H]2C(=O)O[C@H](c3ccccc3)[C@H](c3ccccc3)N2[C@@H]1c1ccc(O)cc1 | 1.54
22 | [N-]=[N+]=NCc1ccccc1[C@H]1OC(c2ccc(OCCCO)cc2)=N[C@@]1(Cc1ccccc1)C(=O)N1CCOCC1 | -0.226
23 | CC(C)=CCN(C(=O)C#Cc1ccccc1)[C@H](CO)c1ccccc1 | -0.16
24 | CCCC=C(CCC)[C@@H](NC(=O)c1ccco1)c1ccc(C(=O)OC)cc1 | 0.202
25 | CN(C)CCCCNC(=O)[C@H]1C[C@H]2C(=O)NCC(=O)N2[C@H]1c1cccc(OCCO)c1 | -0.285
26 | N#Cc1ccc(C(O)C2C=CC3C(=O)NC(=O)C3N2Nc2ccccn2)cc1 (stereo not drawn) | 0.151
27 | C=CCC(OC(C)=O)[C@@H]1[C@@H](N(Cc2ccc(-c3cccc(C(F)(F)F)c3)o2)C(=O)Cc2ccc(F)cc2)c2cc(OCCCO)ccc2N1C(=O)c1ccc2ccccc2c1 (stereo partly drawn) | -0.221
28 | COCCOC(=O)N1C(=O)[C@@]2(c3cc(C#CC4(O)CCCCCC4)ccc31)[C@H](c1ccc(OCCO)cc1)N1[C@H](c3ccccc3)[C@H](c3ccccc3)OC(=O)[C@H]1[C@@H]2C(=O)N1CCCCCCC1 | 1.01
